Compound activity from PubChem BioAssay.
CR mimetic SO = reduction of superoxide in aged yeast, primary screen, HTS; 330,000 compounds, 0.18% hits; superoxide response (% of plate mean), % at 10 µM; S. cerevisiae aged cells, superoxide DHE fluorescence; active compounds read low;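 active means superoxide response under a set limit, about three screen SD below normal, cut at about 65% in these data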;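 further: yeast aged for seven days with compound at 30 °C before DHE staining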
NALP3 yeast inh = NALP3 inflammasome inhibitors in reconstituted yeast, primary screen, luminescence, uHTS; 330,000 compounds, 0.39% hits; inhibition, % at 10 µM; AID 2825, 2010; Yeast reconstituted NLRP3/ASC/caspase-1, beta-gal luminescence, 24 h;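 active means inhibition of 50% or more; inactive means inhibition below 50%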
tim23-1 inh = growth inhibitors of tim23-1 mutant yeast, primary screen, luminescence, uHTS. S. cerevisiae tim23-1 growth, BacTiter-Glo luminescence, 24 h. inhibition, % at 20 µM. 330,000 compounds, 1.3% hits. AID 463212, 2010;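 active means growth inhibition of the mutant yeast at or above 50%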;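 further: temperature-sensitive mutant grown at 25 °C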
tim10-1 inh = growth inhibitors of tim10-1 mutant yeast, primary screen, luminescence, uHTS; S. cerevisiae tim10-1 ts strain growth, BacTiter-Glo, 24 h; inhibition, % at 20 µM; 330,000 compounds, 2.2% hits;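 active means inhibition of at least 40%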;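 further: mutant grown at 25 °C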
TIM10 inh = growth inhibitors of isogenic TIM10 control yeast, primary screen, counter-screen for tim10-1 yeast inhibitor project, luminescence, uHTS | AID 463195, 2010 | inhibition, % at 10 µM | 330,000 compounds, 1.4% hits | S. cerevisiae TIM10 strain growth, BacTiter-Glo luminescence, 24 h;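 active means inhibition of 40% or more at the single tested concentration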;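 further: wild-type TIM10 isogenic control strain grown at permissive 25 °C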
tim10-1 confirm = growth inhibitors of tim10-1 mutant yeast, confirmation, single concentration, luminescence, S. cerevisiae; shares compounds with tim10-1 inh; S. cerevisiae tim10-1 ts strain growth, BacTiter-Glo, 24 h; inhibition, % at 20 µM; 7,400 compounds, 56% hits;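 active means inhibition of yeast growth at or above a set limit in either of two repeat tests at 20 µM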;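 further: tim10-1 mutant grown at permissive 25 °C to find synthetic lethal compounds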
A number is an active result; 0 = inactive; - = not tested or not shown. Most compounds without a hit are left out; they make up all but 3.8% or so of the library.

SMILES | CR mimetic SO | NALP3 yeast inh | tim23-1 inh | tim10-1 inh | TIM10 inh | tim10-1 confirm
O=C(/C=C/c1cccs1)c1cc(Br)ccc1OC(=O)N1CCOCC1 | 0 | 0 | 0 | 56 | 0 | 43
CCS(=O)(=O)c1ccc(OC)c(N=Nc2ccc(O)c3ncccc23)c1 | 0 | 0 | 0 | 41 | 0 | 38
COc1ccc(/C=N/NC(=O)CCCOc2ccc(Cl)cc2Cl)cc1 | 0 | 0 | 0 | 47 | 0 | 0
Cc1ccccc1NCN1C(=O)C2CCC(C)(C1=O)C2(C)C (configuration not stated) | 0 | 0 | 0 | 0 | 0 | -
Cc1ccnc(Sc2ccc([N+](=O)[O-])cc2[N+](=O)[O-])n1 | 0 | 0 | 0 | 59 | 0 | 53
CCCN(C(=O)c1ccc(N(C)S(=O)(=O)c2ccc(C)cc2)cc1)C1CCS(=O)(=O)C1 (configuration not stated) | 0 | 0 | 0 | 0 | 0 | -
N/C(CCS(=O)(=O)c1ccc(Cl)cc1)=N\OC(=O)c1ccccc1C(F)(F)F | 0 | 0 | 0 | 64 | 0 | 78
O=c1c2ccccc2nc2n1CCS2 | 0 | 0 | 0 | 0 | 0 | -
Cc1cc(C(=O)Nc2ccccc2C)n(-c2ccccc2)n1 | 0 | 0 | 0 | 0 | 0 | -
N#Cc1ccc(-c2nc3ccc(Br)cc3c(=O)n2O)cc1 | 0 | 0 | 0 | 0 | 0 | -
COc1cc2c(cc1OC)C(c1ccc(Cl)cc1)=NCC2 | 0 | 0 | 0 | 0 | 0 | -
COc1ccc(Cl)cc1NC(=O)C(OC)c1ccccc1 (configuration not stated) | 0 | 0 | 0 | 0 | 0 | -
Cc1[nH]c2ccc(C(=O)N3CCN(c4cccc(Cl)c4)CC3)cc2c1C | 0 | 0 | 0 | 56.0 | 0 | 0
CC(C)NC(=O)c1cc(-c2ccco2)nn1-c1ccc(Cl)cc1 | 0 | 0 | 0 | 44 | 0 | 0
CN1C(=O)CSc2ccc(NC(=O)N3CCN(c4ccccc4)CC3)cc21 | 0 | 0 | 0 | 0 | 0 | -
COc1ccc(S(=O)(=O)N2CCCCCC2)cc1C(=O)NCc1cccs1 | 0 | 0 | 0 | 0 | 0 | -
Cc1cc2occ(CC(=O)N(C)CC(=O)Nc3cccc(F)c3)c2cc1C | 0 | 0 | 0 | 0 | 0 | -
Cc1cc(C(=O)NCc2ccccc2Cl)n(-c2ccccc2)n1 | 0 | 0 | 0 | 0 | 0 | -
CC(=NCCc1c(C)[nH]c2ccc(C)cc12)C1=C(O)CC(c2ccccc2)CC1=O (configuration not stated) | 0 | 0 | 0 | 0 | 0 | -
CC(C)c1ccc(NC(=O)CCCN2C(=O)NC(C)(C)C2=O)cc1 | 0 | 0 | 0 | 57.5 | 0 | 0
CCOC(=O)C1NN=C(C(=O)c2ccccc2)C1c1ccccc1 (configuration not stated) | 0 | 0 | 0 | 0 | 0 | -
CCN1C(=O)C(CC(=O)Nc2ccc(OC)cc2)N(CCc2ccc(OC)cc2)C1=S (configuration not stated) | 0 | 0 | 0 | 47 | 0 | 32
Cc1onc(-c2c(Cl)cccc2Cl)c1C(=O)c1c[nH]c(C(=O)NCC2CCCO2)c1 (configuration not stated) | 0 | 0 | 0 | 0 | 0 | -
O=c1c(Cc2c(F)cccc2Cl)c(O)ccn1CCCN1CCOCC1 | 0 | 0 | 0 | 0 | 0 | -
O=[N+]([O-])c1ccc(C(=S)N2CCN(c3ccc(F)cc3)CC2)cc1 | 0 | 0 | 0 | 43 | 0 | 0
SMILES | CR mimetic SO | NALP3 yeast inh | tim23-1 inh | tim10-1 inh | TIM10 inh | tim10-1 confirm
Cc1ccc(C(=O)N2CCN(c3ncc(C(F)(F)F)cc3Cl)CC2)s1 | 0 | 0 | 0 | 0 | 0 | -
C=CC[C@H](CC(=O)NCCO)C(=O)N[C@H](COC(=O)[C@H](CC=C)CC(=O)OC(C)(C)C)Cc1c[nH]c2ccccc12 | 0 | 0 | 0 | 0 | 0 | -
CC(CCc1ccccc1)NC(=O)COC(=O)c1ccc(S(C)(=O)=O)c([N+](=O)[O-])c1 (configuration not stated) | 0 | 0 | 0 | 46 | 0 | 0
CC(C)(O)C#Cc1ccc(C(=O)N2CCN(c3ccc(Cl)cc3)CC2)cc1 | 0 | 0 | 0 | 49 | 0 | 40
NNC(=O)c1[nH]c2ccccc2c1-c1ccccc1 | 0 | 0 | 0 | 42 | 0 | 35
Cc1c(/C=N/NC(N)=O)c2ccccn2c1C(=O)c1ccncc1 | 0 | 0 | 0 | 0 | 0 | -
CN(/N=C/c1cc(Br)cc(Br)c1O)c1ccccc1 | 0 | 0 | 0 | 43 | 0 | 35
C=C1CC[C@H](O)C/C1=C/C=C1\CCC[C@]2(C)[C@@H]([C@H](C)/C=C/[C@H](C)C(C)C)CC[C@@H]12 | 0 | 0 | 0 | 0 | 0 | -
Cc1ccnc(NC(=O)c2cc([N+](=O)[O-])cc([N+](=O)[O-])c2)c1 | 0 | 0 | 0 | 0 | 0 | -
CCC(C)(C)C(=O)Nc1ncc(S(=O)(=O)c2ccc([N+](=O)[O-])cc2)s1 | 0 | 0 | 0 | 42 | 0 | 0
COc1cc2[nH]c(C(=O)N3CCC(Cc4ccccc4)CC3)cc2c(OC)c1OC | 0 | 0 | 0 | 44 | 0 | 0
COc1ccc(-c2noc(N3CCC(C(=O)NCCCN4CCCCC4)CC3)n2)cc1 | 0 | 0 | 0 | 0 | 0 | -
COc1ccc(-n2ccnc2CN2CCCC(CO)(Cc3cccc(OC)c3)C2)cc1 (configuration not stated) | 0 | 0 | 0 | 41 | 0 | 0
COc1ccc(-c2cc(-c3ccccc3)n3ncnc3n2)cc1 | 0 | 0 | 0 | 49.4 | 0 | 0
Cc1nn(Cc2ccc(Cl)cc2Cl)c(C)c1NC(=O)C1C2CCC(O2)C1C(=O)O (configuration not stated) | 0 | 0 | 0 | 40.8 | 0 | 0
CSc1ccccc1OCc1cc(C(=O)N2CCC(Oc3cccnc3)CC2)no1 | 0 | 0 | 0 | 43 | 0 | 37
Cc1sc(NC(=O)c2cc(-c3ccccc3)nc3ccccc23)c(C(N)=O)c1C | 0 | 0 | 0 | 41.3 | 0 | 0
CCCCCc1nnc(NC(=O)C2COc3ccccc3O2)s1 (configuration not stated) | 0 | 0 | 0 | 46 | 0 | 40
COc1ccc(CCN2C(=O)CC(N3CCN(C/C=C/c4ccccc4)CC3)C2=O)cc1OC (configuration not stated) | 0 | 0 | 0 | 0 | 0 | -
O=C(COC(=O)c1ccccn1)Nc1ncc(C(F)(F)F)cc1Cl | 0 | 0 | 0 | 0 | 0 | -
FC(F)(F)c1cccc(N2CCN(c3ccc4nnc(-c5ccccc5)n4n3)CC2)c1 | 0 | 0 | 0 | 49 | 0 | 0
CCC(CO)Nc1nc2ccc(Cl)cc2c2ccccc12 (configuration not stated) | 0 | 0 | 0 | 53 | 0 | 39
N/C(=N\OC(=O)CCCc1ccccc1)c1cccnc1 | 0 | 0 | 0 | 0 | 0 | -
Cc1cc(OCC(=O)N2CCC(C(=O)O)CC2)c2c(C)c(C)c(=O)oc2c1 | 0 | 0 | 0 | 0 | 0 | -
O=C(OCc1ccc(Br)cc1)c1cccc(S(=O)(=O)N2CCCC2)c1 | 0 | 0 | 0 | 0 | 0 | -
CN1CCN(C2Cc3ccccc3Sc3ccc(Cl)cc32)CC1 (configuration not stated) | 0 | 0 | 0 | 52.4 | 0 | 35.5
O=C(c1cc(COc2ccc(F)cc2Cl)on1)N1CCN(c2cnccn2)CC1 | 0 | 0 | 0 | 50 | 0 | 47
